The values below come from PubChem BioAssay AID485314 (National Center for Advancing Translational Sciences (NCATS), 2010).

Out of some 340,000 compounds screened, about 4,500 (1.3%) were called active. Inconclusive results (about 5%) are left out. Calls follow the shape of the dose curve; as a rule, active = well fitted inhibition curve with a large enough effect; inconclusive = small, poorly fitted or top-dose-only effect, or another doubt; inactive = no such curve, though single readings can be large or run the other way. Shown is part of a subset that was picked to be rich in actives. A call without a number means that no potency is given here.
Potency is read from the fitted curve at half-maximal effect.

The target of the experiment is DNA polymerase beta (Homo sapiens) (UniProt P06746). Description: qHTS Assay for Inhibitors of DNA Polymerase Beta. The settings on record: Pol beta primer extension/strand displacement, fluorescence kinetic; series mostly up to 114 µM. The gist of the method:
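Curves were derived by four-parameter Hill fits of normalized qHTS data. The kinetic fluorescent primer-extension read was taken at 0 and 10 min after 50 nM substrate, following a 15 min room-temperature preincubation of 10 nM enzyme with compounds.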
In the case of `Cc1ccc(/C=C(\C#N)C(=O)Nc2cccc3ncccc23)o1`, the Potency is 3.16 µM (active).
In the case of `CN(C)CCCn1c(-c2ccc(Cl)cc2)csc1=Nc1ccccc1` it was “inactive”; in that of `CCNC(=S)N1CCC(c2nc3cc(C)c(C)cc3[nH]2)CC1`, “inactive”.
`CCc1nn(CC(=O)N2CCN(CC)CC2)c(=O)c2cccn12`: the Potency result was “inactive”.
For `Cc1cccc(C2CC(=O)Oc3c2c(=O)n(C)c2ccccc32)c1` (centres undefined), the Potency result is “inactive”.
In the case of `COc1ccc(OC)c2sc(N3CCN(C(=O)C4COc5ccccc5O4)CC3)nc12` (centres undefined) it was “inactive”; in that of `O=C1c2cccc3cccc(c23)C(=O)N1CCCCCc1n[nH]c(=S)o1`, “inactive”.
In the case of `COc1ccc(C2=NC(c3ccncc3)=Nc3ccc(Br)cc3N2)cc1`, the Potency result is “inactive”.
The result for `Cc1ccc(/C=N/NC(=O)CSc2nc3ccccc3o2)cc1` reads 44.7 µM (active).
In the case of `Cc1ccc(OCC(=O)Nc2ccc(Cl)c(-c3nc4ccccc4[nH]3)c2)cc1C` it was “inactive”; in that of `CC(=O)c1cccc(Nc2ccc3cc(S(=O)(=O)N4CCC(C)CC4)ccc3n2)c1`, “inactive”.
In the case of `COc1ccc(-n2c(C)nc3c(cnn3-c3ccc(F)cc3)c2=O)cc1`, the Potency entry is “inactive”.
As for `Cc1c(C(=O)NCc2ccccc2Br)oc2ccc3c(c12)C(=O)CC(C)(C)O3`, the Potency result is “inactive”.
The result for `COc1cccc(CNS(=O)(=O)c2ccc3c(c2)CC(C)N3C(C)=O)c1` (centres undefined) reads “inactive”.
Regarding `Cc1n[nH]c(=O)nc1N/N=C/c1cccs1`, the Potency result is “inactive”.
In the case of `Cc1nn(CC(=O)O)c(=O)c2cc3cc(F)ccc3n12`, the Potency result is “inactive”.
With `Cc1nn(-c2ccccc2)c(-n2cccc2)c1C(=O)O`, the Potency entry is “inactive”.
In the case of `CC(=C/c1ccccc1)/C=N/NC(=O)c1cc(C)oc1C` it was “inactive”.
Regarding `O=C(OCc1cc(=O)n2nc(C3CC3)sc2n1)c1ccccc1Cl`, the Potency entry is “inactive”.
Turning to `CCOc1ccccc1CNC(=O)c1ccc(-n2c(C)cc3c2CCC(C)C3)cc1` (centres undefined), the Potency entry is “inactive”.
Take `COc1cccc(CNC(=O)CCC(=O)N2CC3CCCN3c3ccccc32)c1` (centres undefined): the Potency result was “inactive”.
On to `COc1ccc(N2CCN(Cc3nc4c(c(=O)[nH]c(=O)n4C)n3Cc3ccc(Cl)cc3)CC2)cc1`, for which the Potency entry is “inactive”.
Take `COc1ccc(CNC(=O)c2cc3c(-c4ccccc4F)nn(C)c3s2)c(OC)c1`: the Potency entry was “inactive”.
Turning to `C/C(=N\Nc1ncc(Cl)cc1Cl)c1cccs1`, the Potency result was “inactive”.
Take `Cc1ccc(C)c(N2CCN(C(=O)Cn3nc(C)c4sc5ccccc5c4c3=O)CC2)c1`: the Potency result is “inactive”.
Regarding `CCC(=O)N1CCc2cc(S(=O)(=O)NC(C(=O)Nc3ccc(C(C)=O)cc3)C(C)C)ccc21` (centres undefined), the Potency result is “inactive”.
For the compound `Cc1cc(C(=O)OCC(=O)N2c3ccccc3NC(=O)C2(C)C)c(C)n1-c1ccccc1`, the Potency result is “inactive”.
On to `COc1ccc(OCC(=O)Nc2ccc(NC(=O)c3ccco3)c(C)c2)cc1`, for which the Potency result is “inactive”.
Turning to `CCN(CC)CCOc1ccc2c(c1)C(=NNC(=O)c1ccccn1)c1cc(OCCN(CC)CC)ccc1-2`, the Potency was 2.82 µM (active).
For `Cc1ccc(Cl)cc1NC(=O)Cc1ccc(-n2c(C)nc3cccnc32)cc1`, the Potency entry was “inactive”.
On to `Cc1ccc(S(=O)(=O)N2CCCc3cc(NS(=O)(=O)c4cc(C)ccc4C)ccc32)cc1`, for which the Potency result is “inactive”.
The result for `CCCCNC(=O)CSc1nc2n[nH]c(C)c2c(=N)n1-c1cccc(Cl)c1C` reads “inactive”; that for `CCOc1cccc(NC(=O)CSc2ncc(-c3ccc(Cl)cc3)[nH]2)c1`, “inactive”; that for `CS(=O)(=O)N(CC(=O)NCc1ccco1)c1ccc2c(c1)OCO2`, 50.1 µM (active).
The result for `CCN(CCCNC(=O)CSc1cc(=O)n(C)c2cc(Cl)ccc12)c1cccc(C)c1` reads “inactive”; that for `O=c1cc2nc(-c3ccccc3)nc(SCCOc3ccc(Cl)cc3)n2[nH]1`, 20 µM (active); that for `CC(C)(C)C1CCC(=NNC(=O)c2cc(-c3ccccc3)n[nH]2)CC1` (centres undefined), “inactive”.
In the case of `Clc1cccc(-c2nc3nc4ccccc4nc3n2Cc2ccco2)c1` it was “inactive”.
On to `CC1Cc2cc(S(=O)(=O)CCC(=O)NCc3ccc(Cl)cc3)ccc2N1C(=O)C1CC1` (centres undefined), for which the Potency entry was “inactive”.
As for `CCOC(=O)c1c(NC(=O)c2ccc(S(=O)(=O)N3CCCC(C)C3)cc2)sc2c1CCN(C(C)C)C2` (centres undefined), the Potency entry was “inactive”.
In the case of `O=C(NCc1ccco1)c1cccn2c(=O)c3c4c(sc3nc12)CCCC4` it was 50.1 µM (active); in that of `CCC1=Nc2cc(C(=O)NCC(C)c3ccccc3)ccc2Sc2ccc(C)cc21` (centres undefined), “inactive”; in that of `CCN(CCCNC(=O)c1cc(Nc2ccc(OC)cc2)nc2ccccc12)c1cccc(C)c1`, “inactive”.
Turning to `COc1ccc(-c2noc(CSc3nnc(-c4ccccc4)n3-c3ccc(F)cc3)n2)c(OC)c1`, the Potency entry is “inactive”.
Regarding `COc1ccc2[nH]c(C(=O)N/N=C/c3cc(OC)c(OC)c(OC)c3)cc2c1`, the Potency is 8.91 µM (active).
The result for `COc1cc2ccccc2cc1C(=O)Nc1cccc(-c2nc3ccccc3o2)c1` reads “inactive”.
In the case of `COc1ccccc1/C=C/c1nc(C#N)c(NC(C)c2ccccc2)o1` (centres undefined) it was “inactive”; in that of `O=c1nc(N/N=C/c2ccco2)cn[nH]1`, 11.2 µM (active).
For the compound `CCN(CC)c1ccc(NS(=O)(=O)c2cc(-c3cc(C)no3)ccc2C)c(C)c1`, the Potency entry was “inactive”.
In the case of `CC(C)c1ccc(S(=O)(=O)Nc2ccc(O)c(Sc3nc4ccccc4s3)c2)cc1` it was “inactive”; in that of `O=C(COc1ccccc1)OCc1cc(=O)n2nc(-c3cccs3)sc2n1`, 31.6 µM (active); in that of `O=C(Cc1ccc(Cl)cc1)NC1CCS(=O)(=O)C1` (centres undefined), “inactive”.
In the case of `NC(=O)CCN1CCN(S(=O)(=O)/C=C/c2ccccc2)CC1` it was “inactive”.
In the case of `COc1ccccc1N1CC(C(=O)Nc2ccc(S(=O)(=O)N3CCOCC3)cc2)CC1=O` (centres undefined) it was 79.4 µM (active); in that of `CCc1nc2c(cnn2-c2ccc(C)cc2)c(=O)n1-c1ccc(C)cc1`, “inactive”.
Turning to `COc1ccc(NC(=O)CCCN2C(=O)CCn3nc(-c4cn(C)c5ccccc45)cc32)cc1OC`, the Potency result was “inactive”.
`Cc1nn(-c2ccc(F)cc2)c(-n2cccc2)c1C(=O)N1CCN(c2ccccc2)CC1`: the Potency entry was “inactive”.
In the case of `COc1ccc(N2CCN(C(=O)CSCc3nc(-c4ccccc4Cl)oc3C)CC2)cc1` it was “inactive”; in that of `Cc1cnc(C(=O)N2CCCC(C(=O)c3ccc(C(F)(F)F)cc3)C2)cn1` (centres undefined), 14.1 µM (active).
For the compound `Cc1cc(/C=C2\SC(=O)N(C)C2=O)c(C)n1-c1cccc(C(=O)O)c1`, the Potency was 28.2 µM (active).
As to `O=C1NN(c2ccccc2)C(=O)/C1=C/c1ccc(-c2cccc(C(=O)O)c2)o1`, the Potency was 35.5 µM (active).
Take `C/C(=N\Nc1ncc(Cl)cc1Cl)c1ccc(S(=O)(=O)NCc2ccco2)cc1`: the Potency result was “inactive”.
The result for `Cc1ccc(OCC(=O)OCc2cc(=O)n3nc(C4CC4)sc3n2)cc1C` reads “inactive”.
The result for `COc1ccc(NC(=O)Cn2nnc(C(=O)NCCc3ccc(OC)c(OC)c3)c2N)cc1` reads “inactive”.
In the case of `O=[N+]([O-])c1cc(-c2nc(-c3ccccc3)no2)ccc1NCc1ccco1` it was “inactive”; in that of `CC(=O)Nc1ccc(Nc2c3ccccc3nc3ccccc23)cc1`, 17.8 µM (active); in that of `CCCNC(=S)N1CCCC(c2nc3ccccc3[nH]2)C1` (centres undefined), “inactive”.
For the compound `O=C1CCCC(O)=C1N=Nc1ccc(S(=O)(=O)N2CCOCC2)cc1`, the Potency entry was “inactive”.
In the case of `Cc1ccccc1CNC(=O)CCCn1nc(C)c2sc3ccccc3c2c1=O` it was “inactive”; in that of `C=C(C)C(=O)Nc1cccc(C2=NOC3(C2)C[C@H](C(N)=O)N(C(=O)C(c2ccccc2)c2ccccc2)C3)c1` (some centres undefined), 14.1 µM (active).
The result for `CSCCC(NC(=O)c1ccco1)C(=O)OCC(=O)Nc1ncc(Cl)c(C)c1Cl` (centres undefined) reads “inactive”.
The result for `CCCn1c2ccccc2c2cnn(CC(=O)N(CC)c3cc(C)ccc3C)c(=O)c21` reads “inactive”; that for `Cc1c(C)n(Cc2ccc(Cl)cc2)c2ccc(C(=O)N3CCN(c4ccccc4F)CC3)cc12`, “inactive”; that for `CCc1cccc(NC(=O)CN(C)S(=O)(=O)c2ccc3[nH]c4c(c3c2)CCCC4)c1`, “inactive”.
For the compound `CCC(C)(C)n1nnnc1C(c1ccc(OC)c(OC)c1)N1CCN(C(=O)c2ccco2)CC1` (centres undefined), the Potency entry is “inactive”.
For `Cc1ccccc1Nc1nn2c(=O)c3ccc(C(=O)NCCc4ccc(Cl)cc4)cc3nc2s1`, the Potency result is “inactive”.
In the case of `Cc1nc2sc(C)c(C)n2c(=O)c1S(=O)(=O)NCCc1ccc(Cl)cc1` it was “inactive”; in that of `CCC(=O)N1c2ccccc2CC1C(=O)N1CCN(c2cccc(OC)c2)CC1` (centres undefined), “inactive”; in that of `CCOC(=O)Cc1csc(SCc2cc(=O)oc3cc(O)ccc23)n1`, “inactive”.
In the case of `O=C(CSc1nccn1Cc1ccc(F)cc1)NCc1ccccc1` it was “inactive”; in that of `O=C(c1ccc(O)cc1)c1ccc(C(=O)O)c(C(=O)O)c1`, 35.5 µM (active).
As for `COc1cccc(NC(=O)C(=O)NCC(c2ccc3c(c2)OCO3)N2CCN(C)CC2)c1` (centres undefined), the Potency result is “inactive”.
The result for `CCc1ccc(NC(=O)Cn2nnc(C(=O)NCc3ccc(OC)cc3)c2N)cc1` reads “inactive”.
Regarding `CC(C)Oc1ccc(/C=C(\NC(=O)/C=C/c2ccco2)C(=O)NCCc2nc3ccccc3[nH]2)cc1`, the Potency result is “inactive”.
The result for `CCN1/C(=C/c2ccc3ccc(C)cc3[n+]2CC)Sc2ccccc21` reads 31.6 µM (active); that for `CCC(=O)N1CCc2cc(S(=O)(=O)NC(CC(C)C)C(=O)NCCc3cccc(C)c3)ccc21` (centres undefined), “inactive”; that for `Cc1cccc(-n2ccnc2SCC(=O)Nc2cccc3ccccc23)c1C`, “inactive”.
The result for `Cc1cccc(-c2nnc(SCC(=O)N3CCCc4ccccc43)o2)c1` reads “inactive”.
In the case of `COc1ccc(NS(=O)(=O)c2cc3c4c(c2)CC(=O)N4CCC3)cc1Cl`, the Potency entry was “inactive”.
For the compound `CCc1ccccc1NC(=O)Cc1ccc(NC(=O)N2CCCCc3ccccc32)cc1`, the Potency result was “inactive”.
In the case of `CC(=O)c1ccc(NC(=O)CSc2nc(-c3ccccc3F)nc3c2c(=O)n(C)c(=O)n3C)cc1` it was “inactive”.
In the case of `Cc1ccc(/C=C/C(=O)Nc2ccc([N+](=O)[O-])c(NC(=O)/C=C/c3ccc(C)o3)c2)o1` it was 11.2 µM (active); in that of `O=C(NC(=S)NC1CCS(=O)(=O)C1)c1cccc([N+](=O)[O-])c1` (centres undefined), “inactive”; in that of `Cc1ccc(-n2nc(C)c(C(=O)O)c2-n2cccc2)cc1`, 12.6 µM (active).
For the compound `CCc1cccc(-n2nnc(-c3nsc(NC(=O)c4ccc(C)cc4)n3)c2C)c1`, the Potency entry was “inactive”.
For the compound `CCOc1ccc2[nH]c(C(=O)N/N=C/c3cccc(OC)c3OC)cc2c1`, the Potency entry is “inactive”.
The result for `Cc1c(NC(=O)C(C)(C)C)cccc1-c1nc2ccccc2s1` reads “inactive”.
For the compound `Cc1nc2c(c(C)nn2-c2ccccc2)c(C)c1CCC(=O)NCCc1ccc(Cl)cc1`, the Potency entry was “inactive”.
For the compound `O=C1CSC(=S)N1/N=C/c1ccc(O)c([N+](=O)[O-])c1`, the Potency was 17.8 µM (active).
